Of roughly 8,800 targets only a part is listed; those with a hit were picked by preference. About 0.5% of all pairs of compound and target were hits. A number with no mark means an inactive call.
Tests used:
Experiment in all cases: log2 fold change, soluble protein after heating vs DMSO (PISA); higher = thermal stabilisation; K562 lysate, 10 uM; active = over 0.2 and 3.5 SD of the protein, either way, in both replicates (recomputed)
[1] = compound: CCCS(=O)(=O)Nc1ccc(F)c(C(=O)c2c[nH]c3ncc(-c4ccc(Cl)cc4)cc23)c1F [vemurafenib]
Outline: (§1)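 K562 pellets were dounce-homogenised in PBS pH 7.4 containing 1 mM MgCl2, and the crude extract, at 1 mg/mL protein, was exposed to 10 μM compound for 30 min. Aliquots were heated for 3 min across 48°C-58°C, pooled, brought to 0.5% NP-40 at 4°C and spun at 21,000xg for 90 min, with the supernatant taken as soluble protein. TMTpro 16plex LC-MS/MS with equalised channel sums quantified that protein. Values are log-two fold changes in thermal stability relative to solvent controls, taken from duplicates.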

[2] = compound: CCCS(=O)(=O)Nc1ccc(F)c(C(=O)c2c[nH]c3ncc(Cl)cc23)c1F
Outline: as §1

[3] = compound: CCN(CCCOc1ccc2c(Nc3cc(CC(=O)Nc4cccc(F)c4)[nH]n3)ncnc2c1)CCOP(=O)(O)O [barasertib]
Outline: as §1

[4] = compound: CC[C@@H]1C(=O)N(C)c2cnc(Nc3ccc(C(=O)NC4CCN(C)CC4)cc3OC)nc2N1C1CCCC1
Outline: as §1

[5] = compound: CC[C@@H]1C(=O)N(C)c2cnc(Nc3ccc(C(=O)N[C@H]4CC[C@H](N5CCN(CC6CC6)CC5)CC4)cc3OC)nc2N1C(C)C [volasertib]
Outline: as §1

[6] = compound: CCn1c(C(=O)N(C2CC2)C2CC2)cc2c3c(ncn3C)c(Nc3cc(C)n(C)n3)nc21
Outline: as §1

[7] = compound: CCn1cc(-c2ccnc3[nH]c(-c4cccc(CN(C)C)c4)cc23)c(-c2ccc(NC(=O)N(C)C)cc2)n1
Outline: as §1

[8] = compound: CN1CCC(CNc2ccc3ncc(-c4cccc(OC(F)(F)F)c4)n3n2)CC1
Outline: as §1

[9] = compound: CN1CCN(CCOc2cc(OC3CCOCC3)c3c(Nc4c(Cl)ccc5c4OCO5)ncnc3c2)CC1 [saracatinib]
Outline: as §1

[10] = compound: CN1CCN(c2nc(C3=C(c4c[nH]c5ccccc45)C(=O)NC3=O)c3ccccc3n2)CC1 [sotrastaurin]
Outline: as §1

[11] = compound: CN1CC[C@H](c2c(O)cc(O)c3c(=O)cc(-c4ccccc4Cl)oc23)[C@H](O)C1 [alvocidib]
Outline: as §1

[12] = compound: CN1CCc2c(c3ccccc3n2Cc2ccc(C(=O)NO)cc2)C1 [Tubastatin A]
Outline: as §1

[13] = compound: CNC(=O)C1=CC=CC=C1NC2=NC(=NC=C2Cl)NC3=C(C=C(C=C3)N4CCOCC4)OC
Outline: as §1

[14] = compound: CNC(=O)c1ccc(Nc2ncc(C(F)(F)F)c(NCc3nccnc3N(C)S(C)(=O)=O)n2)cc1 [defactinib]
Outline: as §1

[15] = compound: CNc1nc(-c2ccc3c(N)n[nH]c3c2)cc(N2C[C@@H](C(=O)NC3CCCCC3)CC[C@H]2C)n1
Outline: as §1

[16] = compound: COC(=O)N[C@@H](C)CNc1nccc(-c2cn(C(C)C)nc2-c2cc(Cl)cc(NS(C)(=O)=O)c2F)n1 [encorafenib]
Outline: as §1

[17] = compound: COC(=O)[C@H](CCSC)NC(=O)C1=C(C=C(C=C1)NC[C@H](CS)N)C2=CC=CC=C2
Outline: as §1

[18] = compound: COc1cc(Nc2ncc3c(n2)-c2ccc(Cl)cc2C(c2c(F)cccc2OC)=NC3)ccc1C(=O)O [alisertib]
Outline: as §1

[19] = compound: COc1cc2nc(-c3cc(F)ccc3O)nc(N[C@@H]3CNC[C@H]3C(C)(C)O)c2cc1OC
Outline: as §1

[20] = compound: COc1cc2ncnc(Nc3ccc(F)c(Cl)c3)c2cc1OCCCN1CCOCC1 [gefitinib]
Outline: as §1

UniProt O14979, sequence (O14979 whole entry, looked up): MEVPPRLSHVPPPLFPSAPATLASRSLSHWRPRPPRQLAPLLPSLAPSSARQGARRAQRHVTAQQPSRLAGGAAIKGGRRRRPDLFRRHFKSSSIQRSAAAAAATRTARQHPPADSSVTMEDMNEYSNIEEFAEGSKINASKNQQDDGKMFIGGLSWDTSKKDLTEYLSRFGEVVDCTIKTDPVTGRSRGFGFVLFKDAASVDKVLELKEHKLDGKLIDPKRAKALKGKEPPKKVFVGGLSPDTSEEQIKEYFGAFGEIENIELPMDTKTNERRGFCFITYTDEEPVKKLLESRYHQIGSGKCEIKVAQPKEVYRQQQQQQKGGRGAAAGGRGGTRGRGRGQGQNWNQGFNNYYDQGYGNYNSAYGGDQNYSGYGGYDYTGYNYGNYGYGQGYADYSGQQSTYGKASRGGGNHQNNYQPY
UniProt Q96SY0, sequence (Q96SY0 whole entry, looked up): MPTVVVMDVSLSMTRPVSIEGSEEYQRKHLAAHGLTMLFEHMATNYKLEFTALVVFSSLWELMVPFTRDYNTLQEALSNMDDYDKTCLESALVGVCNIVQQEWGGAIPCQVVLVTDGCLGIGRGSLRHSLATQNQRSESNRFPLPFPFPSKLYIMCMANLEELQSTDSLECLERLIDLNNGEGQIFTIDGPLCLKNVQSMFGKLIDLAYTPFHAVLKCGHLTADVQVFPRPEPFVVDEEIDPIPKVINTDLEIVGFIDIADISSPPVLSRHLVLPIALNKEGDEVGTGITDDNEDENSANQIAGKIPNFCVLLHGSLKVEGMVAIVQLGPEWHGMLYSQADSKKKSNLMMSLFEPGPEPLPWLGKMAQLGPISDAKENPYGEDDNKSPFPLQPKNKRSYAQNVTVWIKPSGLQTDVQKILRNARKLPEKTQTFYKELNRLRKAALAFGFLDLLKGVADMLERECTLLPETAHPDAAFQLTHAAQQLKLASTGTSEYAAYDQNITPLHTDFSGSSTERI
UniProt Q9P2X3, sequence (Q9P2X3 whole entry, looked up): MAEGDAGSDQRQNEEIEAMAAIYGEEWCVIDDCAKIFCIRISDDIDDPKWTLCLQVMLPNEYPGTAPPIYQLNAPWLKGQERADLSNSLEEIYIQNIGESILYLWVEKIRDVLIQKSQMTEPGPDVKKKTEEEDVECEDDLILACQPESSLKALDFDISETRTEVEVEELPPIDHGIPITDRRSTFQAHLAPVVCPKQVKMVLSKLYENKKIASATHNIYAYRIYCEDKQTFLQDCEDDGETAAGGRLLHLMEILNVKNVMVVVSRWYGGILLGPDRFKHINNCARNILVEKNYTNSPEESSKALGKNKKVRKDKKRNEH
UniProt Q49A26, sequence (Q49A26 whole entry, looked up): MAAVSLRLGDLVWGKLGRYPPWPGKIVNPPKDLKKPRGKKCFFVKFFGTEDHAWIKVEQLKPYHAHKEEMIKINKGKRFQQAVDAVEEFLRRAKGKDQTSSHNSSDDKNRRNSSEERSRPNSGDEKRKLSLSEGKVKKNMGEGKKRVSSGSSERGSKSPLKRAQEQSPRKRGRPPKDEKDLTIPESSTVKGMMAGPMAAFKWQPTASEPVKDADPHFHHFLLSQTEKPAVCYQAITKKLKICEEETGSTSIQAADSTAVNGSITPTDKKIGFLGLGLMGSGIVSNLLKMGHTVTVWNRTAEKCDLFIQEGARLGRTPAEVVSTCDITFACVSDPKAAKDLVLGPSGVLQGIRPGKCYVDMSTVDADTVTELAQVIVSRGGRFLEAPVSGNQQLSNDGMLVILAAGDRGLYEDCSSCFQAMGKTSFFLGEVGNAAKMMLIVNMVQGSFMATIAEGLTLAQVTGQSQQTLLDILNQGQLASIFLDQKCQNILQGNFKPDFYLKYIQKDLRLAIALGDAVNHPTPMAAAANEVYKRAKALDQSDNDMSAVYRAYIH
UniProt P49915, sequence (P49915 whole entry, looked up): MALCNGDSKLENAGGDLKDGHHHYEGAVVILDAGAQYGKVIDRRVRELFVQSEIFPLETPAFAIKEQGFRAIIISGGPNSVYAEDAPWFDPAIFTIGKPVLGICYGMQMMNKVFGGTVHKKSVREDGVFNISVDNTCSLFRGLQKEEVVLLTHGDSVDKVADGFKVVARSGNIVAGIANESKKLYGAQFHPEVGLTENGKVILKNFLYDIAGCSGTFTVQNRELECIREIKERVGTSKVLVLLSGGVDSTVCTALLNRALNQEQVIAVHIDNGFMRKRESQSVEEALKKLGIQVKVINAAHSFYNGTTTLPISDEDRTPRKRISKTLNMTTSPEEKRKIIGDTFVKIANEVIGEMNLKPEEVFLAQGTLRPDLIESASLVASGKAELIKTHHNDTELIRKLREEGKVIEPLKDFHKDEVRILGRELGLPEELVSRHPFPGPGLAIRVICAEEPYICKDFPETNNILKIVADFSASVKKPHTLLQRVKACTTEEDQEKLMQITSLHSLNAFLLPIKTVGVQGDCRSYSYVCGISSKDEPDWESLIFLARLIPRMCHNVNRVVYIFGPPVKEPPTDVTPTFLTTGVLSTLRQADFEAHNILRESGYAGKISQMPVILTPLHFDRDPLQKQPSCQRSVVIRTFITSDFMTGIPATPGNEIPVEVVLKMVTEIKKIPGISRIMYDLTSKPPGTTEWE
UniProt Q9BUJ2, sequence (Q9BUJ2 whole entry, looked up): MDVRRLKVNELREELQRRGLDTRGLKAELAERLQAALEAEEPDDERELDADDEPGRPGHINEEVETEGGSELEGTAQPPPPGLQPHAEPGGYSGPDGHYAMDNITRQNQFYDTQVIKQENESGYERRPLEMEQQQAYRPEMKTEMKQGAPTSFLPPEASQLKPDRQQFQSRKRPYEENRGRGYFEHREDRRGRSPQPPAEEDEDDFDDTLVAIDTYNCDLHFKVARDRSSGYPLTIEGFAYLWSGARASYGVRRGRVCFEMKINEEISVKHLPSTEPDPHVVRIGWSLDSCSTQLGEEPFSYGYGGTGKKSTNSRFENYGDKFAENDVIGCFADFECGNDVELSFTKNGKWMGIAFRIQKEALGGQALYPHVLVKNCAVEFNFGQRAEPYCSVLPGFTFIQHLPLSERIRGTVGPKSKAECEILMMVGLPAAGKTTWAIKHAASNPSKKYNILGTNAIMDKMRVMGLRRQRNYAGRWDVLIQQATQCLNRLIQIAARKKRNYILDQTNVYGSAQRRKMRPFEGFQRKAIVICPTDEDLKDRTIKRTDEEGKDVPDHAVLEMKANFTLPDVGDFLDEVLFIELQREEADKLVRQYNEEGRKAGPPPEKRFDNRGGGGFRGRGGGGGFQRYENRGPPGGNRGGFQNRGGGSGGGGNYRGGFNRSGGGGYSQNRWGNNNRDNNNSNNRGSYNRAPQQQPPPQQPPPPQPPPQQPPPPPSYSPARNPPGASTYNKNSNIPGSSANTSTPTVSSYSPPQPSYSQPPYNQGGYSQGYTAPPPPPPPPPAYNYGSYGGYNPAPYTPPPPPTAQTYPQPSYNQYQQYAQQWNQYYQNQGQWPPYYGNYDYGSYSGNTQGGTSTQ
UniProt P82970, sequence (P82970 whole entry, looked up): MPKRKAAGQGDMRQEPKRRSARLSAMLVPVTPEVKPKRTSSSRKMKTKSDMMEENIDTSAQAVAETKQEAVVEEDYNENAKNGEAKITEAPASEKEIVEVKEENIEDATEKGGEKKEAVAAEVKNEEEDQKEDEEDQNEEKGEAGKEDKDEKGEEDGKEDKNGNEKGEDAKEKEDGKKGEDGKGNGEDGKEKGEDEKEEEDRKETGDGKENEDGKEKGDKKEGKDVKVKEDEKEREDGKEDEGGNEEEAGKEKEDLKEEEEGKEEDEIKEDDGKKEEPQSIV
UniProt Q6P9B9, sequence (Q6P9B9 whole entry, looked up): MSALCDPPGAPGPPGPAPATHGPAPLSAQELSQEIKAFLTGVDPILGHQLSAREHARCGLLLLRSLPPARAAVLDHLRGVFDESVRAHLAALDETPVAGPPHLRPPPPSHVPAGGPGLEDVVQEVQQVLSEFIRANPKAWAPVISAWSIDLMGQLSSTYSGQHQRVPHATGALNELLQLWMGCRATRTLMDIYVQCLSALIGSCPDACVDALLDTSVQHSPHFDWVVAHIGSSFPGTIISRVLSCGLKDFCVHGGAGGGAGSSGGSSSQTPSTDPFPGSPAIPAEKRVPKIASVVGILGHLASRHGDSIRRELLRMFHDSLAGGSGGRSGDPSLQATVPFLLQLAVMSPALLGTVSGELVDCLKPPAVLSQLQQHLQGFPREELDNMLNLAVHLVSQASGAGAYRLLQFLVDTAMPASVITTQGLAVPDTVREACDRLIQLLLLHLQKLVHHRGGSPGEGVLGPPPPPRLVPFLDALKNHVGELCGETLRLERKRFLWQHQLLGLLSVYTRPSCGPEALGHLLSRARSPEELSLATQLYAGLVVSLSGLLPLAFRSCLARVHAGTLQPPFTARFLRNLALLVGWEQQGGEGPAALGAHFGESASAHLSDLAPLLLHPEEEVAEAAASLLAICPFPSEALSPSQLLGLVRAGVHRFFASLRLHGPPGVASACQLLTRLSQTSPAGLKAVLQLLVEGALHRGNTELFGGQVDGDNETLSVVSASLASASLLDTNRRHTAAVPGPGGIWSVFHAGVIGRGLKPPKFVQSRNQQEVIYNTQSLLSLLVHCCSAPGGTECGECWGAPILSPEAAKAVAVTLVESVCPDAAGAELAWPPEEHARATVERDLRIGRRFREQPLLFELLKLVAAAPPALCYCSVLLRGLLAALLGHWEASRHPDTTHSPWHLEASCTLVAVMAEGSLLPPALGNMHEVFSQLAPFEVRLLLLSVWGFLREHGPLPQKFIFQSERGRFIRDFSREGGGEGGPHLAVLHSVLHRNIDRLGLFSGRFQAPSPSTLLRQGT
UniProt P62873, sequence (P62873 whole entry, looked up): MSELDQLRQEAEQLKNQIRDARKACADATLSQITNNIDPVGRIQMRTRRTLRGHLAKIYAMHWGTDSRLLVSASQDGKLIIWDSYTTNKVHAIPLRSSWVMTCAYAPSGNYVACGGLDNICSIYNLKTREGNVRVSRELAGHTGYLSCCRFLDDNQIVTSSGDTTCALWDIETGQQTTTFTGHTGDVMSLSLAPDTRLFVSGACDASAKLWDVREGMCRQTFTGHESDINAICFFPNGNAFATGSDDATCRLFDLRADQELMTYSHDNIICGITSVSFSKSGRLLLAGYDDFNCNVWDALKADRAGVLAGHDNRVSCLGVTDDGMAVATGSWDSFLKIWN

Row | Target | log2 fold change [1] | log2 fold change [2] | log2 fold change [3] | log2 fold change [4] | log2 fold change [5] | log2 fold change [6] | log2 fold change [7] | log2 fold change [8] | log2 fold change [9] | log2 fold change [10] | log2 fold change [11] | log2 fold change [12] | log2 fold change [13] | log2 fold change [14] | log2 fold change [15] | log2 fold change [16] | log2 fold change [17] | log2 fold change [18] | log2 fold change [19] | log2 fold change [20]
1 | INTS3 (UniProt Q68E01) | 0.038 | 0.02 | 0.05 | -0.029 | -0.017 | -0.083 | 0.072 | -0.018 | 0.049 | 0.015 | -0.003 | 0.012 | 0.003 | 0.012 | -0.002 | -0.027 | 0.072 | -0.031 | 0.005 | 0.047
2 | GLYR1 (UniProt Q49A26) | -0.059 | 0.019 | 0.162 | 0.045 | -0.005 | 0.011 | -0.088 | 0.038 | 0.05 | 0.064 | 0.013 | -0.007 | -0.046 | -0.084 | -0.078 | -0.001 | 0.074 | -0.011 | -0.046 | -0.093
3 | HNRNPL (UniProt P14866) | 0.01 | 0.023 | 0.021 | -0.052 | -0.047 | 0.061 | -0.012 | -0.056 | 0.017 | 0.023 | 0.035 | -0.174 | 0.016 | 0.015 | -0.02 | 0 | 0.073 | -0.026 | -0.007 | -0.019
4 | HNRNPDL (UniProt O14979) | -0.039 | 0.026 | -0.03 | 0.008 | -0.002 | 0.003 | 0.043 | 0.018 | -0.036 | -0.098 | 0.01 | -0.017 | 0.018 | -0.006 | -0.002 | -0.028 | -0.017 | 0.04 | -0.005 | -0.029
5 | GMPS (UniProt P49915) | -0.006 | -0.011 | -0.008 | -0.05 | -0.046 | -0.011 | 0.128 | -0.047 | 0.014 | -0.005 | 0.04 | -0.065 | -0.009 | 0.014 | -0.025 | -0.022 | 0.025 | 0.005 | -0.003 | -0.026
6 | HNRNPUL1 (UniProt Q9BUJ2) | -0.042 | 0.005 | -0.004 | -0.032 | 0.005 | 0.034 | 0.017 | 0.019 | 0.041 | 0.014 | 0.006 | 0.01 | -0.011 | 0.002 | -0.027 | 0.003 | -0.003 | -0.012 | 0.007 | -0.015
7 | HMGN5 (UniProt P82970) | -0.007 | -0.011 | -0.044 | 0.016 | 0.013 | -0.044 | 0.3 (active) | -0.164 | -0.027 | -0.029 | 0.04 | 0.045 | -0.029 | 0.051 | 0.018 | -0.029 | -0.023 | -0.036 | 0.006 | -0.028
8 | INTS5 (UniProt Q6P9B9) | 0.052 | -0.167 | 0.044 | 0.042 | 0.223 | 0.023 | 0.029 | -0.072 | 0.069 | -0.092 | 0.038 | -0.055 | 0.027 | 0.017 | -0.047 | 0.02 | -0.259 | 0.028 | 0.013 | 0.045
9 | GSE1 (UniProt Q14687) | -0.018 | 0.035 | 0.011 | -0.015 | -0.026 | 0.007 | -0.074 | -0.009 | 0.031 | 0.049 | -0.032 | -0.155 | 0.014 | -0.006 | -0.001 | 0.017 | 0.05 | -0.017 | 0.027 | 0.013
10 | KEAP1 (UniProt Q14145) | 0.014 | 0 | 0.01 | -0.008 | -0.001 | -0.016 | -0.017 | 0.044 | -0.018 | 0.033 | -0.024 | -0.019 | -0.008 | 0.014 | 0.017 | 0.043 | -0.094 | 0.012 | 0.013 | 0.018
11 | INTS7 (UniProt Q9NVH2) | -0.059 | -0.058 | 0.335 | -0.073 | 0.013 | 0.028 | 0.027 | 0.039 | 0.005 | -0.057 | -0.012 | 0.008 | -0.025 | -0.125 | -0.017 | 0.067 | 0.017 | -0.022 | -0.018 | 0.028
12 | HECTD4 (UniProt J3KPF0) | 0.04 | 0.035 | 0.014 | 0.009 | -0.09 | 0.037 | 0.007 | 0.043 | 0.006 | -0.024 | -0.027 | -0.075 | 0.001 | 0.012 | -0.017 | -0.072 | 0.146 | 0.013 | 0.045 | -0.043
13 | GNB1 (UniProt P62873) | -0.048 | 0.124 | -0.016 | -0.081 | 0.008 | -0.037 | -0.072 | 0.05 | -0.038 | -0.287 (active) | -0.095 | 0.029 | -0.023 | -0.028 | -0.011 | 0.007 | 0.003 | -0.023 | -0.011 | -0.128
14 | GSK3A (UniProt P49840) | -0.013 | 0.006 | -0.04 | -0.015 | -0.01 | 0.026 | -0.133 | 0.154 | 0.01 | 0.535 (active) | 0.53 (active) | -0.089 | 0.05 | 0.353 | -0.042 | 0.161 | -0.118 | -0.03 | -0.015 | 0.003
15 | INTS14 (UniProt Q96SY0) | -0.046 | 0.034 | -0.021 | 0.019 | -0.013 | -0.017 | -0.071 | 0.008 | -0.019 | 0.001 | -0.001 | -0.066 | 0.032 | 0.025 | 0.02 | 0.006 | -0.1 | -0.018 | 0.015 | -0.003
16 | IMPACT (UniProt Q9P2X3) | 0.158 | -0.117 | -0.014 | -0.095 | 0.053 | 0.133 | 0.003 | -0.122 | 0.001 | 0.058 | 0.002 | -0.04 | -0.006 | 0.013 | -0.05 | 0.063 | -0.083 | -0.024 | -0.044 | 0.167
